Screening data (PubChem)
Sampled rows, rich in hits. Any-hit rate of the full collection: about 3.3%.
RE007 growth inh: less growth of the S. pombe RE007 Vpr strain; S. pombe RE007 Vpr strain, BacTiter-Glo ATP luminescence, 24 h; Potency, µM (highest dose often 92.2 µM), inactives show top-dose activity change, negative = less growth, most hits filed as inhibitors; 0.21% of 360,000 active; AID 651644; active = well fitted falling curve with a large enough effect; inconclusive = small, poorly fitted or top-dose-only effect; inactive = no such curve, though single readings can be large or run the other way; note: nearly all actives have a fitted effect of over 50% in size
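Fission yeast strain RE007, carrying one chromosomally integrated HIV-1 vpr copy, was seeded at OD 0.01 in PMG+AL medium with 23 nL pinned compound. After 24 h at 30 °C and 99% humidity, viability was read by BacTiter-Glo luminescence.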
Sm TGR inh: blocks Schistosoma mansoni thioredoxin glutathione reductase; Q962Y6; purified TGR, DTNB reduction, TNB absorbance 405 nm; Potency, µM (top dose mostly 114 µM), for the others: at the top dose activity change, negative = inhibition, usual class: inhibitors; 3% of 360,000 active; AID 485364; note: nearly all actives have a fitted effect of over 60% in size
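First, TGR (20 nM dispensed) and NADPH were mixed with compound. Second, a 15 min room-temperature incubation followed. Third, further NADPH and then DTNB were added to start the reaction. Finally, TNB absorbance was monitored kinetically.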
LmPK inh: LmPK (Leishmania mexicana) enzyme inhibition; 0.37% of 290,000 active; purified LmPK, Kinase-Glo ATP luminescence, 1 h; Potency, µM (doses to about 57.5 µM), for the others: top-dose activity change, negative = inhibition, hits mostly inhibitors; AID 1721; Q27686
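Purified LmPK (0.1 nM) converted ADP (0.1 mM) to ATP with PEP (0.5 mM) in imidazole buffer pH 7.2 with KCl and MgCl2, 1 h at room temperature. ATP was read by Kinase-Glo luminescence; data normalized to uninhibited and no-enzyme controls.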
FBPA Giardia inh: inhibitors of Giardia lamblia fructose-1,6-bisphosphate aldolase. purified Giardia FBPA. Potency, µM (titrated, usually from 59.6 µM), for inactives: at the top dose activity, negative = inhibition, usual class: inhibitors. AID 2451. 0.71% of 290,000 active. A8B2U2; note: nearly all actives have a fitted effect of over 55% in size
Target sequence (A8B2U2 whole entry, looked up): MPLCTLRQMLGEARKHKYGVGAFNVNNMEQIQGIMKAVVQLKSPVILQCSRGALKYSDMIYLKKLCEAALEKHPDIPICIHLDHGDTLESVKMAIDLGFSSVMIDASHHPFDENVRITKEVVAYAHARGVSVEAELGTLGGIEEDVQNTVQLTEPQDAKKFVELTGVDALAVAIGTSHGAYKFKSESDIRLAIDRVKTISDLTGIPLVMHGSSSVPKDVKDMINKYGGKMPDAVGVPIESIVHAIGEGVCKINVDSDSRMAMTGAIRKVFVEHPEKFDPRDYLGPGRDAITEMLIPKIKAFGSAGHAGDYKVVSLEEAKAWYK
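Giardia FBPA (40 nM reagent) was preincubated 10 min at RT with compound (up to 57.5 uM final), then substrate plus GAPDH/TPI/NAD/arsenate coupling system with diaphorase/resazurin was added; resorufin fluorescence (525/598 nm) was read after 20 min.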
TbPYK inhibitor: inhibitors of Trypanosoma brucei pyruvate kinase | TbPYK enzyme, Kinase-Glo Plus ATP luminescence, 45 min | Potency, µM (titrated, usually from 76.8 µM), inactives show at the highest dose activity, negative = inhibition, usual class: inhibitors | 0.12% of 410,000 active | AID 624173 | Q57TT1; note: nearly all actives have a fitted effect of over 50% in size
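Quantitative HTS: titrated library compounds versus trypanosomal pyruvate kinase in TEA buffer (pH 7.2) containing KCl, MgCl2, BSA and Tween-20. Reactions were initiated with ADP, 130 uM final. Kinase-Glo Plus luminescence was read after 45 min at RT.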
Starred values were filed as active, the others as inactive; ? = inconclusive; . = no result shown; [ ] = remark or other dose. Unless noted, calls come from the whole dose curve; as a rule, active = well fitted curve in the direction sought with a large enough effect; inconclusive = small, poorly fitted or top-dose-only effect, or another doubt; inactive = no such curve, though single readings can be large; an effect the other way counts as inactive or inconclusive. % is set by controls: 0 for no effect and ±100 for the full control effect; potency is the fitted concentration of half-maximal effect.

SMILES	RE007 growth inh	Sm TGR inh	LmPK inh	FBPA Giardia inh	TbPYK inhibitor
S=c1[nH]cc(-c2ccc(Cl)cc2)n1Cc1ccccc1	-6.2%	10.0%	-9.1%	6.8%	2.9%
COc1ccc(Br)cc1C(=O)Nc1ccc(N2CCCC2)cc1	3.9%	?	-4.2%	5.4%	?
COc1ccc(C(C)=O)cc1COC(=O)CCCN1C(=O)c2ccccc2C1=O	-10.9%	8.91µM*	0.6%	0.4%	-3.2%
c1ccc(-c2ccc(-c3nccc4ccccc34)[nH]2)cc1	.	22.9%	25.1µM*	-4.6%	.
Cc1ccc(S(=O)(=O)N(C(=O)c2ccncc2)c2ccc(OC(=O)c3ccncc3)cc2)cc1	20.0%	-18.5%	-3.0%	0.1%	-4.1%
O=C1NC(=S)N/C1=C/c1cccc([N+](=O)[O-])c1	-1.4%	-0.7%	-4.7%	0.5%	-9.5%
CC(=O)Nc1ccc(S(=O)(=O)/N=C2\C(=O)c3ccccc3C([O-])=C2n2cc[n+](-c3ccccn3)c2)cc1	-22.8%	7.08µM*	-5.5%	?	-6.4%
CCCCc1n[nH]c(=S)n1Cc1ccccc1	1.9%	-8.1%	0.3%	-4.4%	?
Cc1ccc(NC2=NCC(=O)N2C2CCCC2)c(C)c1	-7.8%	22.4µM*	1.9%	?	1.2%
CC(=O)OCC1=C(C(=O)O)N2C(=O)C(NC(=O)C(C)Cn3cc(Cl)cn3)C2SC1 (stereo unspecified)	2.1%	28.2µM*	-2.4%	-13.9%	-5.5%
OCC[n+]1c2ccccc2nc2ccc(N3CCOCC3)cc21	-29.5%	?	15.8µM*	?	-21.4%
COc1ccc(N(C(=O)c2ccncc2)S(=O)(=O)c2cccs2)cc1	3.5%	25.1µM*	-2.6%	-2.7%	1.0%
CCN(CC#CCC(O)(c1ccccc1)C1CCCC1)C(C)C (stereo unspecified)	-15.3%	-1.2%	-0.5%	.	-1.9%
O=C(NCCc1ccccc1)C1CCN(Cc2cc3ccccc3n2Cc2cccc(Cl)c2)CC1	.	2.9%	.	.	3.4%
CN(Cc1nc(C(c2ccccc2)c2ccccc2)no1)CC1COCCO1 (stereo unspecified)	23.0%	1.7%	14.1µM*	-18.8%	4.2%
CCC1=Nc2ccc(Br)cc2C(c2ccccc2)N1CC(=O)OC (stereo unspecified)	2.0%	1.6%	-0.5%	0.0%	2.2%
CCOC(=O)N1CCC2(CC1)C(C#N)=C(N)Oc1n[nH]c(C)c12	-1.7%	2.1%	-0.8%	0.9%	2.2%
CCCn1c(CCC(=O)O)ccc1-c1ccc(OC)cc1	2.9%	39.8µM*	4.9%	2.6%	-0.2%
CCN1C(=O)[C@H]2[C@@H](c3ccc(-c4ccccc4)cc3)N[C@@](C)(C(=O)OC)[C@H]2C1=O	-8.5%	39.8µM*	.	.	-7.4%
COCCn1c(N/N=C(C)/C=C/c2ccccc2)nc2c1c(=O)[nH]c(=O)n2C	.	25.1µM*	-4.7%	-5.1%	.
Cc1cc(C(=O)Nc2ccc(Cl)cc2)c(C)n1-c1ccccc1	-11.8%	50.1µM*	-24.8%	?	-6.1%
CCOc1ccc(CN(C(=O)c2ccco2)C2CCS(=O)(=O)C2)cc1 (stereo unspecified)	-6.1%	-30.0%	-1.5%	6.1%	-1.4%
Nc1ncnc(Sc2ccccc2)c1[N+](=O)[O-]	-24.8%	12.6µM*	-2.5%	9.9%	-5.6%
COc1ccc(N2C(=O)CC(N3CCN(c4ccccc4F)CC3)C2=O)cc1 (stereo unspecified)	-23.8%	?	0.8%	0.7%	2.8%
Cc1ccc(-c2nc3ccccc3[nH]2)cc1NC(=O)c1ccc2c(c1)OCO2	-14.7%	15.7%	3.3%	0.8%	-1.6%
SMILES	RE007 growth inh	Sm TGR inh	LmPK inh	FBPA Giardia inh	TbPYK inhibitor
CCOC(=O)C1CCN(C(C)C(=O)c2c[nH]c3ccccc23)CC1 (stereo unspecified)	3.2%	-7.8%	-2.7%	8.4%	-1.5%
CCN(c1ccc(Cl)cc1)S(=O)(=O)c1nnc(NC(=O)C(C)C)s1	4.0%	-2.4%	0.4%	7.7%	-5.1%
S=C(NCc1ccncc1)Nc1ccc(Cl)cc1Cl	-9.3%	35.5µM*	1.4%	4.0%	-2.4%
C/C(CC(=O)Nc1ccc(C)c(Cl)c1)=N\NC(=O)Cc1ccccc1	-22.4%	-13.2%	0.9%	2.4%	-4.3%
COc1ccc(C(=O)Cn2nnc(-c3cccs3)n2)cc1	?	-0.3%	2.6%	-3.7%	-9.0%
COc1cccc(CN2CCNC(=O)C2CC(=O)NC2CCCCC2)c1OC (stereo unspecified)	10.4%	44.7µM*	-0.5%	.	24.5%
CC(=O)Nc1cccc(NC(=O)C(=O)Nc2ccc3c(c2)N(C(=O)C2CC2)CCC3)c1	5.9%	6.0%	.	.	-4.6%
CC1(C)CC(=O)c2c(-c3cccnc3)n[nH]c2C1	6.4%	8.8%	-1.1%	3.4%	-11.7%
O=C(Nc1nc(-c2cccs2)cs1)C1=COCCO1	35.5µM*	-16.3%	?	-4.7%	-31.3%
Clc1ccc(OCc2nn3c(-c4ccco4)nnc3s2)cc1	-7.3%	31.6µM*	6.2%	-3.2%	-18.6%
O=C(COc1ccc(Br)cc1)N1CCN(Cc2ccncc2)CC1	6.8%	6.6%	-3.2%	-17.1%	-4.7%
Cc1cc(S(=O)(=O)NCc2ccc(S(N)(=O)=O)cc2)c(C)s1	23.8%	4.7%	-0.8%	-1.6%	2.2%
O=C(Cn1cnnn1)Nc1cccc([N+](=O)[O-])c1	-24.4%	3.6%	-0.2%	2.8%	0.0%
c1coc(-c2nn3c(-c4ccco4)nnc3s2)c1	1.7%	14.1µM*	10.4%	-4.7%	-8.7%
COCCn1c(C)cc(O)c(C(c2ccc(OC)cc2)N2CCCCC2)c1=O (stereo unspecified)	.	?	.	.	0.3%
Cc1cc2nc(-c3ccc(SCC(=O)N4CCN(C(=O)c5ccco5)CC4)nc3)[nH]c2cc1C	-3.5%	10µM*	-26.2%	2.4%	-16.5%
Cc1ccc(Cl)c(NC(=O)CCl)c1Cl	6.9%	31.6µM*	1.3%	2.8%	-0.3%
COc1ccc(NC(=O)N(Cc2ccc(C)cc2)Cc2ccccn2)c(OC)c1	9.1%	.	.	.	1.0%
O=C1NC(=O)C(=Cc2coc3ccccc3c2=O)C(=O)N1	?	15.8µM*	-9.9%[11.5 µM]	-8.6%	?
Cc1cc(C)cc(OCC(=O)N2N=C(C(F)(F)F)CC2(O)C(C)(C)C)c1 (stereo unspecified)	23.4%	50.1µM*	4.8%	-6.1%	-9.9%
COC(=O)NNC(=O)c1cccc(C)c1	-8.5%	0.0%	-0.6%	0.1%	3.0%
Nc1cnccc1C(=O)O	-5.5%	0.0%	-7.4%	12.6µM*	-5.0%
Cc1cc(C)c2[nH]c(=O)c(C(c3nnnn3C(C)(C)C)N(Cc3ccco3)CC3CCCO3)cc2c1 (stereo unspecified)	-2.0%	44.7µM*	2.7%	?	-5.1%
Cc1ccccc1NC(=O)CC1SC(=NC2CCCCC2)NC1=O (stereo unspecified)	-15.0%	-30.7%	-0.9%	3.5%	5.3%
COc1ccc(C(=O)NC(=S)Nc2ccc(CN3CCOCC3)cc2)cc1Br	-3.4%	14.1µM*	2.3%	?	-11.9%
